Measurements reported in PubChem BioAssay AID1850 (Southern Research Specialized Biocontainment Screening …, 2009).
The campaign covered roughly 310,000 compounds. About 1,000 (0.32%) were called active. A selection follows. Entries with a potency or affinity are not part of this list. A number with no mark means an inactive call. No rule for the calls is given here.

Experiment: Inhibition of PhoP regulon, Salmonella typhi GFP reporter cells, confirmation, 4 h (AID 1850);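 also: 0% = induced wells with vehicle and 100% = uninduced wells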
Details: Salmonella Typhi PhoP-promoter GFP reporter, fluorescence, at 50 µM, stronger effect = higher value

SMILES | inhibition [%]
CC(C)n1nc(C(=O)OCC(=O)N(C)C2CCS(=O)(=O)C2)c2ccccc2c1=O (stereo not given) | -1.06
COCCn1c(SCc2cccc(F)c2)nc2cc(C(=O)OC)ccc2c1=O | 6.64
O=C(c1cc(-c2cccc(O)c2)on1)N1CCCCCC1 | 14.9
CN(C)S(=O)(=O)c1cccc(NC(=O)COc2ccc(C(=O)c3ccccc3)cc2)c1 | -35.4
COc1ccc(CCn2c(-n3nc(C)cc3C)nc3c2c(=O)[nH]c(=O)n3C)cc1 | 0.46
O=C(NCC(=O)N1CCCCC1)c1ccc(Br)o1 | 20.3
N#C/C(=N\Nc1ccc(S(=O)(=O)N2CCOCC2)cc1)C(N)=S | 6.96
O=C(Nc1ccc(SC(F)F)cc1)C1CC(=O)N(Cc2ccccc2)C1 (stereo not given) | 17.5
OCC1(Cc2ccc(Cl)cc2)CCN(Cc2ccc(F)c(F)c2)CC1 | 1.77
CCn1c(=O)n(CC)c2cc(NC(=O)c3ccccc3Cl)ccc21 | -4.48
C/C(CC(=O)Nc1ccc2c(c1)OCO2)=N\NC(=O)OC(C)(C)C | 1.68
Cc1ccc(C(=O)Nc2cccc(NC(=O)c3cccs3)c2)c(C)c1 | -6.14
Cc1cc(C)c(S(=O)(=O)NCCCn2ccnc2)c(C)c1 | -3.5
CCCCCCCCCCCCCCCC[n+]1cccc2ccccc21 | -4.68
CCCCC[n+]1cccc2c3ccccc3ccc21 | 0.18
Cc1ccc(-c2c[n+](CC(=O)N3c4ccccc4Sc4ccccc43)c3n2CCC3)cc1 | 6.09
O=C(C[n+]1cc(-c2ccccc2)n2c1CCC2)N1c2ccccc2Sc2ccccc21 | 13.9
O=C(C[n+]1cc(-c2ccc(F)cc2)n2c1CCC2)N1c2ccccc2Sc2ccccc21 | -2.79
COc1ccc(-c2c[n+](CC(=O)N3c4ccccc4Sc4ccccc43)c3n2CCC3)cc1 | 18.6
CC/C(=N\NC(=O)c1ccncc1)C12CC3CC(CC(C3)C1)C2 | 8.69
CCOC(=O)N1CCC(=NNC(=O)COc2ccc(C#N)cc2)CC1 | -4.18
COc1ccc(OC)c(CCNC(=O)c2sc3nc4n(c(=O)c3c2C)CCC4)c1 | 4.26
Cc1ccc(/C=N/NC(=O)c2ccoc2C)s1 | 0.98
Cc1occc1C(=O)N/N=C/c1ccc(Br)s1 | 1.4

SMILES | inhibition [%]
CC(/C=N\NC(=O)CN1CCN(S(=O)(=O)c2ccc(C)cc2)CC1)=C\c1ccccc1 | -12
CCOC(=O)[C@H]1[C@H]2COc3ccccc3[C@@H]2N2C(=O)c3ccccc3NC(=O)[C@@]12C | -4.39
CCCOc1ccc(-c2nc(N3CCN(C)CC3)c3ccccc3n2)cc1 | 9.86
O=C(O)COc1ccccc1C(Nc1ccccn1)c1cc(Cl)c2cccnc2c1O (stereo not given) | -6.17
O=C(NC(c1ccccc1)c1cc(Cl)c2cccnc2c1O)c1cccnc1 (stereo not given) | -1.98
CC(=O)c1ccc(OCC(O)CN2CCN(CCO)CC2)cc1 (stereo not given) | -2.27
O=C(COC(=O)CCCN1C(=O)c2cccc3cccc(c23)C1=O)Nc1cccc(C(F)(F)F)c1 | -5.09
CCOc1ccc(OCCNC2CCCC2)cc1 | 6.72
Cc1ccc(OCCCNC2CCCC2)cc1 | 2.57
Oc1c(CN2CCN(c3ccccc3)CC2)cc(Br)c2cccnc12 | -1.71
O=C(Oc1c(CN2CCOCC2)cc(Cl)c2cccnc12)c1ccccc1Cl | 4.13
O=C(Oc1c(CN2CCOCC2)cc(Cl)c2cccnc12)c1cccs1 | -0.05
COCc1cc(CN2CCCC2)c(O)c2ncccc12 | -3.73
O=C(Nc1ccc(-c2nc3cccnc3s2)cc1)c1cccnc1Cl | 16.9
CC(=O)Nc1ccc(S(=O)(=O)N2CCN(c3cc(C)nc4ncnn34)CC2)cc1 | -16.9
O=C(Nc1ccccc1)Nc1ccc(F)cc1F | -5.6
CC(=O)Nc1cccc(NC(=S)Nc2ccc(F)cc2F)c1 | 4.43
CCOc1ccc2nc(N(CCCN(C)C)C(=O)c3ccc4c(c3)CCCC4)sc2c1 | 2.97
CCN(CC)CCN(C(=O)c1ccc2c(c1)CCCC2)c1nc2ccc(C)cc2s1 | -8.88
Cc1ccc(C(=O)N(CCCN(C)C)c2nc3ccc(Cl)cc3s2)cc1C | 9.54
CN(C)CCCN(C(=O)c1sc2ccccc2c1Cl)c1nc2ccc(F)cc2s1 | -7.99
CN(C)CCN(C(=O)C1=COCCO1)c1nc2ccc(F)cc2s1 | -3.62
CN(C)CCCN(C(=O)C1=COCCO1)c1nc2ccc(Br)cc2s1 | -8.06
CN(C)CCCN(C(=O)c1ccc2c(c1)CCCC2)c1nc2ccc(F)cc2s1 | 16.4

SMILES | inhibition [%]
Cc1cccc2sc(N(CCCN(C)C)C(=O)c3sc4ccccc4c3Cl)nc12 | -4.13
Cc1cccc(Cl)c1OCCN1CCCC1 | -6.23
O=C(NCCN1CCOCC1)/C(=C/c1ccc(Cl)cc1)NC(=O)c1ccccc1 | 0.05
COc1cc(CCC(=O)OCC(=O)Nc2ccc(C)cc2Cl)cc(OC)c1OC | -0.48
Cc1ccc(S(=O)(=O)Nc2nncs2)cc1 | -8.26
CC(CCN1CCN=C1Nc1ccccc1)c1ccccc1 (stereo not given) | 0.31
COc1ccccc1CNC(=O)CCC(=O)N1C[C@H]2C[C@@H](C1)c1cccc(=O)n1C2 | 0.48
CCOCC(=O)Nc1nnc(SCCOC)s1 | -8.99
O=C(CC(n1cncn1)C(Cl)(Cl)Cl)c1ccc([N+](=O)[O-])cc1 (stereo not given) | -2.18
CC(=O)NC(CC(=O)c1ccc([N+](=O)[O-])cc1)C(Cl)(Cl)Cl (stereo not given) | -10.7
O=C(CSC1=NC(=O)C(c2ccccc2)C(=O)N1)Nc1ccccc1[N+](=O)[O-] (stereo not given) | 0.46
Cc1ccccc1-n1ncc2c1CC(C)(C)CC2NC(=O)C1CCC1 (stereo not given) | 6.32
N/C(=N\OS(=O)(=O)c1ccccc1)c1ccncc1 | 6.44
N/C(=N\OC(=O)c1ccc(Cl)cc1)c1cccnc1 | 8.82
N/C(=N\OS(=O)(=O)c1ccc(Cl)cc1)c1ccncc1 | -3.25
N/C(=N\OC(=O)c1ccccc1)c1cccnc1 | -1.82
N/C(=N\OS(=O)(=O)c1ccc2ccccc2c1)c1ccncc1 | 9.71
N/C(=N\OC(=O)COc1ccc2ccccc2c1)c1cccnc1 | -4.96
O=C(COC(=O)c1ccc([N+](=O)[O-])o1)Nc1cccc(S(=O)(=O)N2CCCCC2)c1 | 9.11
CC(=O)N(C)c1ccc(NS(=O)(=O)c2cc(Cl)ccc2Cl)cc1 | -11.6
CCOC(=O)C1C(=O)C=C(c2cccs2)CC1c1ccccc1C (stereo not given) | -6.96
CC1CN(C)C(C)CC1OC(=O)C(c1ccccc1)c1ccccc1 (stereo not given) | -11.9
CCCCOc1ccc(C(=O)N2CC(C)OC(C)C2)cc1 (stereo not given) | -8.56
Cc1ccc(N2OC3C(=O)NC(=O)C3C2c2ccco2)cc1 (stereo not given) | -16

SMILES | inhibition [%]
O=C(Cn1nc(CNc2ccc(Cl)cc2)[n+]2c1CCCCC2)c1ccccc1 | -5.48
Cc1ccc(C(C)C)c(OCc2nn(CC(=O)c3ccc(Cl)cc3)c3[n+]2CCCCC3)c1 | -26.5
COc1ccc(NCc2nn(CC(=O)c3ccc(Br)cc3)c3[n+]2CCCCC3)cc1 | 8.75
COc1ccc(C(=O)Cn2nc(CNc3ccc(Br)cc3)[n+]3c2CCCCC3)cc1 | 1.1
COC(=O)CNC(c1ccccc1)c1cc(Cl)ccc1NC(=O)c1cccc(Cl)c1 (stereo not given) | -1.38
COCc1cnc(C)nc1N | -2.28
CCCCOc1ccc(Cc2cnc(N)nc2N)cc1 | -18.3
COc1ccccc1OCc1nc2ccccc2n1C | -1.73
O=C(NNC(=O)C(c1ccccc1)c1ccccc1)c1cccs1 | -3.78
CN1CCN(c2ccc(NC(=O)c3ccc(Br)o3)cc2)CC1 | -0.39
CN1CCN(c2ccc(NC(=O)c3ccc(-c4ccc(Cl)cc4)o3)cc2)CC1 | 14.7
Cc1ccc(NC(=O)CSc2nnc(CNC(=O)c3ccco3)o2)cc1Cl | -4.93
CCCCC(=O)NNC(=S)NC(=O)c1ccc(C)cc1 | 12.1
CCCCC(=O)NC(=S)NNC(=O)CCc1ccccc1 | -4.48
CCCCC(=O)NC(=S)NNC(=O)CC#N | 15.9
CCCCCC(=O)NC(=S)NC1C2CC3CC(C2)CC1C3 (stereo not given) | 14.6
CCCCCCCC(=O)NNC(=O)CCC(=O)O | -4.06
CCCCC(=O)NC(=S)Nc1cccc(NC(=O)CC)c1 | -1.01
CCCCCC(=O)NNC(=S)NC(=O)c1ccc([N+](=O)[O-])cc1 | -13
CCCCC(=O)NNC(=S)NC(=O)C(c1ccccc1)c1ccccc1 | -0.63
O=C(CNc1cccc(S(=O)(=O)N2CCOCC2)c1)N1CCc2ccccc21 | -12.4
Cc1cc(-n2c(=S)sc3c(=O)n(-c4ccc(F)cc4)c(SCC(=O)O)nc32)ccc1Cl | 2.23
CN(c1ccccc1)S(=O)(=O)c1ccc(NC(=O)c2ccc(F)cc2)cc1 | -3.04
